Bioassay records deposited in PubChem BioAssay by several laboratories.
MCL1 BIM primary: inhibitors of human MCL1 binding to BIM-BH3 peptide. Q07820. GST-MCL1 / FITC-Bim-BH3 fluorescence polarization. inhibition, % at 10.9 µM. hit rate 0.68% among 320,000. AID 2057;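 active = inhibition above the mean inhibition of all tested compounds plus 3 SD, set per campaign, cut at about 40% in these data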;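 note: 0% = DMSO wells and 100% = unlabeled Bim-BH3 peptide control; higher means more loss of mP so more displacement of Bim peptide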
eLon inh: E. coli protease La inhibition; P0A9M0; inhibition, % at 7.94 µM; hit rate 0.42% among 360,000; purified E. coli Lon protease, fluorescence polarization; in the data active = inhibition above about 13%, passing the limit was not always enough;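 note: 0% = enzyme with probe and DMSO and 100% = no enzyme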
EBV gp42 inh: inhibitors of Epstein-Barr virus glycoprotein 42; inhibition, % (tested at 21.74 µM); Q1HVG2; Fluorescence polarization binding assay, mP read-out; hit rate 0.42% among 220,000; AID 1085; in the data active = inhibition above about 50%
Target sequence (Q1HVG2 whole entry, looked up): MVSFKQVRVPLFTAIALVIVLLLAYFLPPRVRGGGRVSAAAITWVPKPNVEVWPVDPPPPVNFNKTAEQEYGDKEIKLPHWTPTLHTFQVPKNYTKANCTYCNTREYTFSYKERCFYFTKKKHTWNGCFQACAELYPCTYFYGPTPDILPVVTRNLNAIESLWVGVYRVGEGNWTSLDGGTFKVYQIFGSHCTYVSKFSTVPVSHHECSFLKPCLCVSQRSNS
Bcl-xL primary: Bcl-xL (human) inhibition | inhibition, % at 10.9 µM | GST-Bcl-xL / FITC-Bim BH3 peptide fluorescence polarization | hit rate 0.7% among 320,000 | Q07817 | AID 2129;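 active = inhibition above the mean of all tested compounds plus 3 SD, cutoff set per campaign, cut at about 30% in these data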;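 note: 0% = DMSO wells and 100% = unlabeled Bim-BH3 peptide competitor; inhibitors lower millipolarization by displacing the labeled peptide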
GLD-1 TGE inh: GLD-1-TGE RNA interaction inhibition (C. elegans); purified GLD-1 + fluorescein TGE RNA, fluorescence polarization; inhibition, % at 5.96 µM; hit rate 0.44% among 320,000; Q17339;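 active = percent inhibition above a per-plate cutoff, the plate mean of test compounds plus 3 SD, cut at about 30% in these data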;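 note: 0% = DMSO wells with GLD-1 and probe and 100% = wells lacking GLD-1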
MEX-5 binding: C. elegans MEX-5 TCR-2 RNA binding activity; MEX-5/FITC-TCR2 RNA binding, fluorescence polarization; stronger effect = lower value; hit rate 0.38% among 300,000; activity score (negative = inhibition of binding), % at 10 µM; Q9XUB2; AID 1832;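 active = inhibition past about -25% in most replicates, and total fluorescence under double the plate's negative control median, limit read from the data; inconclusive = replicates evenly split on the limit, or fluorescence at least double controls; inactive = too little inhibition in most replicates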;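 note: 0% = DMSO and -100% = 5 µM competing unlabeled TCR2 RNA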
Target sequence (Q9XUB2 whole entry, looked up): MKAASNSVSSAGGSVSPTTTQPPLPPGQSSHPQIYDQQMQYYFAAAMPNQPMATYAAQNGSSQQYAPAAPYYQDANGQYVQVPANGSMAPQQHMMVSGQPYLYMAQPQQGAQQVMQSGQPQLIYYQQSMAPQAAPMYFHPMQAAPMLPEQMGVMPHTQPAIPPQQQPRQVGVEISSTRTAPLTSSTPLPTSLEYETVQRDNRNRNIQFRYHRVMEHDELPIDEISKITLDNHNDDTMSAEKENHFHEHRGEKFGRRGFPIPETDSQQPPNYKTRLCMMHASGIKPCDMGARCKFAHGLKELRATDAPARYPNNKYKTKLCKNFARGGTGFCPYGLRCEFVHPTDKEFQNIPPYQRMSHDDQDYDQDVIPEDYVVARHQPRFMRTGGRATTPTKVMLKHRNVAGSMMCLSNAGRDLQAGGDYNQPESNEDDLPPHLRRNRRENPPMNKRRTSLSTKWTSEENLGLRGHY
BCLXL inh confirm: counter-screen for MCL1 inhibitors: confirmation of human Bcl-xL inhibitors; hit rate 54% among 1,700; shares compounds with MCL1 BIM primary; GST-Bcl-xL / FITC-Bim BH3 peptide FP binding; AID 2166; inhibition, % at 10.9 µM;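 active = inhibition above a cutoff equal to the mean inhibition of all tested compounds plus 3 SD, cut at about 30% in these data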;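 note: 0% = DMSO wells and 100% = unlabeled Bim BH3 control peptide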
MCL1 BIM confirm: MCL1-BIM-BH3 interaction inhibition, confirmation; shares compounds with MCL1 BIM primary; GST-MCL1 / FITC-Bim-BH3 fluorescence polarization; inhibition, % at 10.9 µM; hit rate 61% among 1,700;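 active = inhibition above the average of all tested compounds plus 3 SD, cut at about 40% in these data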;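 note: 0% = DMSO wells and 100% = unlabeled Bim-BH3 control peptide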
GLD1 RNA confirm: GLD-1 TGE RNA interaction inhibition, confirmation. shares compounds with GLD-1 TGE inh. GLD-1/FL-TGE RNA fluorescence polarization, biochemical. inhibition, % at 5.96 µM. hit rate 10% among 550. AID 2459;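 active = average inhibition across triplicates above the hit cutoff set in the primary screen, cut at about 32% in these data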;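 note: 0% = GLD-1 with RNA probe and DMSO and 100% = wells lacking GLD-1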
E coli Lon conf: confirmation of E. coli Lon protease inhibitors. purified E. coli Lon, fluorescence polarization. hit rate 31% among 1,400. shares compounds with eLon inh. inhibition, % at 7.94 µM. AID 602230; in the data active = inhibition above about 16%;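 note: 0% = enzyme with probe and DMSO and 100% = no enzyme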
An asterisk follows results filed as active; ? = inconclusive; . = not tested or not shown; + = active, no number; ! = not active in a repeat. Sampled rows, rich in hits. Any-hit rate of the full collection: about 1.5%.

SMILES | MCL1 BIM primary | eLon inh | EBV gp42 inh | Bcl-xL primary | GLD-1 TGE inh | MEX-5 binding | BCLXL inh confirm | MCL1 BIM confirm | others
COC(=O)C1=C(c2cccc(OCc3ccccc3)c2)C[C@@H]2CC[C@H]1N2C(=O)NCc1cc(C)oc1C(F)(F)F | 0 | 26* | . | 4 | 1 | . | . | . | E coli Lon conf=-4
COC(=O)C1=C(c2ccc(OC(F)(F)F)cc2)C[C@@H]2CC[C@H]1N2C(=O)NCc1cc(C)oc1C(F)(F)F | 3 | 0 | . | 1 | -2 | . | . | .
CN1C[C@H](CNC(=O)OCc2ccccc2)C[C@@H]2c3cccc4c3c(cn4C)C[C@H]21 | 67* | 76* | 20 | 52* | 53* | -7 | 24 | 39 | GLD1 RNA confirm=6;E coli Lon conf=36*
COCCOC(=O)c1c(N)n(Cc2ccco2)c2nc3ccccc3nc12 | 33 | 16* | . | 31* | 63* | . | . | . | E coli Lon conf=7
N/C(=N/[N+](=O)[O-])N1CCN(C(=O)c2ccc(Cl)cc2)CC1 | 3 | 9 | -15 | 7 | -7 | -3 | . | .
O=C(Cn1cnc2sc3c(c2c1=O)CCCC3)NCCCC(=O)N1CCC2(CC1)OCCO2 | -4 | -11 | -5 | 1 | 2 | 1 | . | .
COC(=O)CC(NC(=S)N1CC2C[C@@H](C1)Cn1c2cccc1=O)C(=O)OC (stereo partly specified) | -11 | 2 | . | -5 | 0 | -1 | . | .
CCn1cc(C=C2C(=O)NC(=O)NC2=O)c2ccccc21 | 148* | -25 | . | 136* | -14 | -46* | 112* | 123*
CCC(CO)NC(=O)C1C=C2c3cccc4[nH]cc(c34)CC2N(C)C1 (stereo unspecified) | 47* | 59 | 22 | 47* | 35* | -15 | 96* | 111* | GLD1 RNA confirm=9
CC1(O)CCN2C(=O)CCc3cccc1c32 (stereo unspecified) | 66* | 16 | . | 49* | 58* | . | 8 | 9 | GLD1 RNA confirm=2
CN1CC=C2C(C#N)=C(N)C(C#N)(C#N)C(c3ccncc3)C2C1 (stereo unspecified) | 164* | 57* | . | 136* | 88* | -47* | 37* | 50* | E coli Lon conf=81*
CCC1(Cc2ccccc2)C(=O)NC(=S)N(C)C1=O (stereo unspecified) | . | -7 | . | . | . | . | . | .
O=C1NC(=S)N(c2ccccc2)C(=O)/C1=C/c1ccco1 | 53* | -64 | . | 47* | 25 | -93* | 18 | 24
O=P(OCC(F)(F)C(F)F)(N1CCOCC1)N1CCOCC1 | 0 | -7 | -11 | 3 | 4 | 1 | . | .
COc1ccc(N/N=C/c2c(O)n(-c3ccc(C)c(C)c3)c(=O)[nH]c2=O)cc1 | 54* | -136 | -3 | 51* | -12 | 0 | 11 | 5
CC(=NCCC1=CCCCC1)c1c(O)[nH]c(=O)[nH]c1=O | 8 | -7 | -19 | 4 | 37* | 3 | . | . | GLD1 RNA confirm=-3
CN1Cc2c(c(C#N)c(N)n(C)c2=S)CC1(C)C | 103* | 40* | 52* | 94* | 46* | -48* | 144* | 185* | GLD1 RNA confirm=27
CC(C)CN(CC(C)C)c1ccc(C=C2C(=O)NC(=S)NC2=O)cc1[N+](=O)[O-] | 70* | 4 | -14 | 19 | -3 | -6 | 42* | 97*
CC(C)[C@@]1(NC(=O)[C@@H]2C[C@@H]3c4cccc5[nH]cc(c45)C[C@H]3N(C)C2)O[C@@]2(O)[C@@H]3CCCN3C(=O)[C@H](Cc3ccccc3)N2C1=O | 7 | -15 | 12 | 16 | 9 | 1 | . | .
Cc1cccc(C)c1-n1nnnc1C(c1cccs1)N1CCC2(CC1)C(=O)NCN2c1ccccc1 (stereo unspecified) | . | -11 | . | . | . | . | . | .
COC(=O)C1=C(c2ccc(OC)c(OC)c2)C[C@@H]2CC[C@H]1N2C(=O)N1CCc2cc(OC)c(OC)cc2C1 | -3 | -5 | . | 6 | 2 | . | . | .
CC(C)[C@H]1C(=O)N2CCC[C@H]2[C@]2(O)O[C@](NC(=O)[C@@H]3C=C4c5cccc6[nH]cc(c56)C[C@H]4N(C)C3)(C(C)C)C(=O)N12 | + | 64* | 112* | 153* | 129* | . | 106* | 128*
Cc1ccc(C(=O)NC(O)C(Cl)(Cl)Cl)cc1 (stereo unspecified) | 6 | 10 | -18 | 6 | -2 | 2 | . | .
Cc1ccc(/C=C2\C(=O)NC(=S)N(c3ccccc3F)C2=O)s1 | 26 | -58 | -23 | 11 | 1 | . | . | .
CC1CCN(CC#CCOc2ccc(Cl)cc2)CC1 | 2 | -8 | . | -1 | 3 | -1 | . | .
SMILES | MCL1 BIM primary | eLon inh | EBV gp42 inh | Bcl-xL primary | GLD-1 TGE inh | MEX-5 binding | BCLXL inh confirm | MCL1 BIM confirm | others
CC/C(=N\N1CCCCCC1)c1c(O)n(-c2ccc(C)cc2)c(=O)[nH]c1=O | -1 | 2 | 4 | 5 | 4 | -1 | . | .
O=C1NC(=O)N(Cc2ccco2)C(=O)/C1=C/c1ccc(-c2cccc([N+](=O)[O-])c2)o1 | 43* | -13 | 91* | 17 | -4 | -2 | 24 | 62*
COC(=O)[C@@]1(C#N)[C@@H]2C=CC(C(C)=O)=CN2[C@@H](C(N)=O)[C@@H]1c1ccc(F)cc1 | 81* | -10 | 119* | 72* | 44* | -57* | 149* | 189* | GLD1 RNA confirm=97*
CC(C)c1ccc(-n2c(O)c(C=NCCN3CCNCC3)c(=O)[nH]c2=S)cc1 | 14 | 2 | . | 2 | -3 | 2 | . | .
COc1ccc(N2C(=O)NC(=O)/C(=C\c3cn(CC(=O)N4CCOCC4)c4ccccc34)C2=O)c(OC)c1 | -16 | -16 | . | -14 | -6 | -22 | . | .
CC1=C[C@@H]2c3cccc4[nH]cc(c34)C[C@H]2N(C)C1 | + | 116* | . | 169* | 118* | -58* | 141* | 163* | E coli Lon conf=67*
C#C[C@]1(O)CC[C@H]2[C@@H]3CCC4=Cc5nc6nc7ccccc7n6cc5C[C@]4(C)[C@H]3CC[C@@]21C | 60* | -39 | . | 51* | 16 | . | 21 | 25
Cc1cc(N2CCCC2)ccc1C=C(C#N)C#N | 180* | -25 | 85* | 119* | -70 | ? | 85* | 108*
Cc1ccc(S(=O)(=O)NCCC(=O)Nc2ccc(Cl)cc2C(=O)c2ccccc2)cc1 | -8 | -4 | 4 | 2 | 4 | 1 | . | .
COc1cc2c(C(=O)N3CCN(C)CC3)c(C)n(C)c2cc1Br | 42* | 20* | 0 | 40* | 38* | -10 | . | . | GLD1 RNA confirm=5
CCCC1CCCCC12C(=O)NC(=O)NC2=O (stereo unspecified) | . | 1 | . | . | . | . | . | .
O=C1C2CCN(CC2)C1Cc1ccc(OCc2ccccc2)cc1 (stereo unspecified) | -1 | -3 | -8 | 4 | 6 | -1 | . | .
COC(=O)C1=C(c2cc3ccccc3s2)C[C@@H]2CC[C@H]1N2C(=O)NC1CCCCC1 | 6 | 2 | . | 3 | -1 | 1 | . | .
